This excerpt belongs to a sample that is enriched for hits.
DT40 TDP1 CPT = DT40-hTDP1 cell growth loss with CPT; chicken DT40 Tdp1-/-;hTDP1 cells + 20 nM CPT, ATP luminescence, 48 h; Potency, µM (series often up to 46.2 µM), hits mostly inhibitors; hit rate 12% among 420,000; AID 686979; note: nearly all actives have a fitted effect of over 55% in size
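Chicken DT40 Tdp1-/- cells stably complemented with human TDP1 were seeded at 400 cells/well in medium containing 20 nM camptothecin, exposed to pin-transferred compounds, and grown at 37 °C for at least 48 hr. Viability was read as ATP luminescence.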
HT1080 IDH1KD tx = HT-1080 IDH1 knockdown cell toxicity (counter line) | AID 686971 | hit rate 2% among 360,000 | HT-1080 IDH1 knockdown viability, ATP luminescence, 48 h | Potency, µM (series often up to 46.1 µM), hits mostly cytotoxic
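% activity derives from luminescence (CellTiter-Glo), normalised to DMSO and no-cell wells. HT-1080-IDH1KD cells, 750/well, had 48 h compound exposure at 37 °C.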
TDP1 cell noCPT = qHTS for Inhibitors of human tyrosyl-DNA phosphodiesterase 1 (TDP1): qHTS in cells in absence of CPT; DT40 Tdp1-/- hTDP1 cells, no CPT, ATP luminescence, 48 h; Potency, µM (doses to about 46.2 µM), most hits filed as inhibitors; hit rate 15% among 420,000; note: nearly all actives have a fitted effect of over 55% in size
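Growth of hTDP1-complemented DT40 Tdp1-knockout cells is measured by ATP luminescence after at least 48 hr compound exposure at 37 °C, with DMSO substituting for the 20 nM CPT used in the parallel screen.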
HT1080-NT tox = kills 2HG-producing HT-1080-NT fibrosarcoma cells; HT-1080-NT fibrosarcoma viability, CellTiter-Glo ATP luminescence, 48 h; Potency, µM (highest dose often 46.1 µM), hits mostly cytotoxic; hit rate 1.6% among 360,000; AID 686970;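 note: NT is the 2HG producing partner of a matched IDH1 knockdown line; nearly all actives have a fitted effect of over 55% in size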
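HT-1080-NT; 750 cells/well; 5% FBS RPMI; 48 h compound, 37 degrees C; CellTiter-Glo luminescence; curve fitting and curve-class assignment.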
12-LOX inh = ALOX12 (human) lipoxygenase inhibition; P18054; purified 12hLO, xylenol orange hydroperoxide absorbance; Potency, µM (doses to about 108 µM), most hits filed as inhibitors; hit rate 1.1% among 580,000
Target sequence (P18054 whole entry, looked up): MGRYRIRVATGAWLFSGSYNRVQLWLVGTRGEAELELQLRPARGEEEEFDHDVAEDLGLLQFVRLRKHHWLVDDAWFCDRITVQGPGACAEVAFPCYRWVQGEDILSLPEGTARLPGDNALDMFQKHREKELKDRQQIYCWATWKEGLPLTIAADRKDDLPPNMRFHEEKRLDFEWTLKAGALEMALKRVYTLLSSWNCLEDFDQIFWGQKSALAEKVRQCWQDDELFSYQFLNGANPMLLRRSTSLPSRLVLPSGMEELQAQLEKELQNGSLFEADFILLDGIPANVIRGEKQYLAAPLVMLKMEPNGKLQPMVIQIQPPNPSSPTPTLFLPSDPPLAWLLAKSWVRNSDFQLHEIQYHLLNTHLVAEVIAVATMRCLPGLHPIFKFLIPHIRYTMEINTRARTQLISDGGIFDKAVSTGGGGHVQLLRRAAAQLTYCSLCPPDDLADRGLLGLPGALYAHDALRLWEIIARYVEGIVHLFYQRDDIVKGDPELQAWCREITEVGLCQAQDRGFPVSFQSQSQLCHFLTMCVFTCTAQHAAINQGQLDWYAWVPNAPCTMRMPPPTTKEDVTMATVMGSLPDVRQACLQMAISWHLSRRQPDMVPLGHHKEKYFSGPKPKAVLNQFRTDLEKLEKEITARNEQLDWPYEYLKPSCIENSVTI
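Purified human 12hLO at 150 nM in 25 mM Hepes, 0.01% Triton X-100, pH 7.0, preincubated 15 min at room temperature with compound. Reaction started with 40 uM arachidonic acid, 30 min at room temperature. Hydroperoxide measured by Fe-xylenol orange, 573/405 nm absorbance ratio.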
IL-1B inflam inh = inflammasome signaling inhibition, IL-1 beta readout | THP-1 LPS/ATP IL-1B secretion, AlphaLISA, 16 h; hits give low values | hit rate 4.7% among 360,000 | activity change, % at 57.5 µM; in the data active = activity change below about -50%; inconclusive = mostly about -30% to -49%
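THP-1 cells pretreated 1 hr with compounds (up to 57.5 uM final), then stimulated with LPS (250 ng/mL final) plus ATP (1.25 mM final); secreted IL-1B measured by AlphaLISA after 16 hr, decreased signal indicating inhibition.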
Of the large screens only hits and unclear results are named; the others gave an inactive call. Unless noted, calls come from the whole dose curve; as a rule, active = well fitted curve in the direction sought with a large enough effect; inconclusive = small, poorly fitted or top-dose-only effect, or another doubt; inactive = no such curve, though single readings can be large; an effect the other way counts as inactive or inconclusive.

COc1ccc(OC)c(-c2csc(NC(=O)CSc3ccccc3)n2)c1	DT40 TDP1 CPT inconclusive, TDP1 cell noCPT 13µM, 12-LOX inh inconclusive, IL-1B inflam inh inconclusive
CCCCc1nn(-c2cc(Cl)ccc2OC)c2c1C(=O)CC(C)(C)C2	DT40 TDP1 CPT 11.6µM, TDP1 cell noCPT 20.6µM
O=C(CN1CCN(c2ccccc2O)CC1)Nc1ccc2c(c1)OCCCO2	IL-1B inflam inh -50
Cc1cc(N2CCCC2)ccc1NC(=O)COc1cccc(C(F)(F)F)c1	DT40 TDP1 CPT 8.2µM, HT1080 IDH1KD tx inconclusive, TDP1 cell noCPT 4.6µM, HT1080-NT tox inconclusive
O=C(O)c1ccccc1C(=O)c1ccc2c(c1)N(Cc1ccc(Cl)c(Cl)c1)C(=O)CO2	TDP1 cell noCPT inconclusive, 12-LOX inh inconclusive, IL-1B inflam inh -53
COc1ccc(OC)c(-c2csc(NC(=O)C3CSC4(C)CCC(=O)N34)n2)c1 (stereo unspecified)	DT40 TDP1 CPT inconclusive, TDP1 cell noCPT inconclusive, IL-1B inflam inh -54.8
Cc1ccc(-c2nc3cnccn3c2Nc2ccc3c(c2)OCO3)o1	DT40 TDP1 CPT inconclusive, 12-LOX inh inconclusive
C/C(=N\NC(=O)CO/N=C(\C)c1cccs1)c1ccc(N)cc1	none
CCN(CC)c1ccc(/C=C/c2ccc3ccccc3n2)cc1	DT40 TDP1 CPT 0.159µM, TDP1 cell noCPT 0.159µM (no result: HT1080 IDH1KD tx, HT1080-NT tox, 12-LOX inh, IL-1B inflam inh)
Cc1ccccc1C1=NC(C(F)(F)F)(C(F)(F)F)c2c(n(C)c(=O)n(C)c2=O)N1	DT40 TDP1 CPT inconclusive, TDP1 cell noCPT 23µM
Cc1nnc2n1CCC(NC(=O)NCCc1ccccc1)CC2 (stereo unspecified)	none (no result: DT40 TDP1 CPT, HT1080 IDH1KD tx, TDP1 cell noCPT, HT1080-NT tox, IL-1B inflam inh)
Cc1oc2cc(OCCN3CCN(CCO)CC3)ccc2c(=O)c1-c1ccc(Br)cc1	12-LOX inh 35.5µM (no result: DT40 TDP1 CPT, HT1080 IDH1KD tx, TDP1 cell noCPT, HT1080-NT tox, IL-1B inflam inh)
CCOc1ccc2c(=O)c(-c3ccc(OC)c(OC)c3)coc2c1	none (no result: DT40 TDP1 CPT, HT1080 IDH1KD tx, TDP1 cell noCPT, HT1080-NT tox, IL-1B inflam inh)
CCCCN(C(=O)c1ccc2c(=O)n3c(nc2c1)CCCCC3)c1ccccc1	none (no result: DT40 TDP1 CPT, HT1080 IDH1KD tx, TDP1 cell noCPT, HT1080-NT tox, IL-1B inflam inh)
COc1cccc(C2CC(c3ccccc3)=NN2S(=O)(=O)c2ccc(C)cc2)c1OC (stereo unspecified)	DT40 TDP1 CPT inconclusive, TDP1 cell noCPT inconclusive
Cc1cc(C)c(NC(=O)C23CC4CC(C2)CC(c2ccccc2)(C4)C3)c(Cl)c1	none (no result: DT40 TDP1 CPT, HT1080 IDH1KD tx, TDP1 cell noCPT, HT1080-NT tox, IL-1B inflam inh)
O=C(CN1CCOCC1)N/N=C/C(Br)=C\c1ccccc1	DT40 TDP1 CPT 11.6µM, TDP1 cell noCPT 10.3µM, IL-1B inflam inh inconclusive
COc1cccc(-c2nc(N(C)C)c3ccccc3n2)c1	TDP1 cell noCPT inconclusive, 12-LOX inh inconclusive (no result: HT1080 IDH1KD tx, HT1080-NT tox, IL-1B inflam inh)
Cc1cc(C(=O)NC2CCCc3c2cnn3-c2ccc(C)c(C)c2)nc(C)n1 (stereo unspecified)	DT40 TDP1 CPT inconclusive, TDP1 cell noCPT 16.4µM
CCOc1ccc(C(=O)c2ccncc2)cc1	none
O=C(NN=Cc1ccc(Cl)cc1Cl)c1ccccc1	TDP1 cell noCPT inconclusive, 12-LOX inh inconclusive
CCCOc1ccc(/C=C2/C(=O)ON=C2C)cc1Cl	DT40 TDP1 CPT 18µM, TDP1 cell noCPT inconclusive, 12-LOX inh 5.6µM
O=C(OCC(=O)N1CCN(C(=O)c2ccco2)CC1)c1cc(-c2ccccc2)nc2ccccc12	TDP1 cell noCPT inconclusive, IL-1B inflam inh -70
Cc1ccn2c(Nc3ccc4c(c3)OCO4)c(-c3ccc(C)o3)nc2c1	DT40 TDP1 CPT 15µM, TDP1 cell noCPT inconclusive, 12-LOX inh inconclusive (no result: HT1080 IDH1KD tx, HT1080-NT tox, IL-1B inflam inh)
CCOC(=O)C(NC(=O)/C=C/c1ccccc1OC)C(=O)OCC	none (no result: DT40 TDP1 CPT, HT1080 IDH1KD tx, TDP1 cell noCPT, HT1080-NT tox, IL-1B inflam inh)
CC1C(c2ccc(Cl)cc2)=[N+]([O-])C(C)(C)N1O (stereo unspecified)	none (no result: DT40 TDP1 CPT, HT1080 IDH1KD tx, TDP1 cell noCPT, HT1080-NT tox, IL-1B inflam inh)
Cc1ccc(C(=O)N(Cc2ccco2)C2CC2)o1	none (no result: DT40 TDP1 CPT, HT1080 IDH1KD tx, TDP1 cell noCPT, HT1080-NT tox, IL-1B inflam inh)

Bioassay records deposited in PubChem by National Center for Advancing Translational Sciences (NCATS).
